A number with no mark means an inactive call.

This test deals with Vero E6 infected with SARS-CoV-2. As to the kind of experiment: inhibition of SARS-CoV-2 cytopathic effect; higher = more antiviral protection, active = above 15. The conditions noted are these: 48 h.

Take `O=C(O)c1cc(O)c2c(Cl)cc(Cl)cc2n1` [5,7-dichlorokynurenic-acid]: the “inhibition of SARS-CoV-2 cytopathic effect” value (“inhibition” below) was 1.65% (1 nM); -2.54% (8.33 nM); -2.79% (100 nM); 0.55% (833.33 nM); -0.44% (10000 nM).

Consider `COc1cc(/C=C/C(N)=O)cc(OC)c1OC` [cintriamide], for which the “inhibition” value (1 nM) is -2.6%; the “inhibition” value (8.33 nM) was 1.17%; the “inhibition” value (100 nM) is -4.56%; the “inhibition” value (833.33 nM) is 2.97%; the “inhibition” value (10000 nM) is 2.84%.

On to `CC(C)(C(=O)O)c1ccc(C(O)CCCN2CCC(C(O)(c3ccccc3)c3ccccc3)CC2)cc1` (stereo not given) [fexofenadine], for which the “inhibition” value is 0.81% (1 nM); -0.73% (8.33 nM); -0.49% (100 nM); 1.17% (833.33 nM); 2.18% (10000 nM).

As to `O=C1NS(=O)(=O)c2ccccc21` [saccharin], the “inhibition” value (1 nM) was 0.13%; the “inhibition” value (8.33 nM) was -1.09%; the “inhibition” value (100 nM) was 0.17%; the “inhibition” value (833.33 nM) is -0.12%; the “inhibition” value (10000 nM) is -2.82%.

For the molecule `O=C(c1ccc(OCCN2CCCCC2)cc1)c1c(-c2ccc(O)cc2)sc2cc(O)ccc12` [raloxifene], the “inhibition” value runs as follows: (1 nM) 3.31%; (8.33 nM) 1.2%; (100 nM) 2.79%; (833.33 nM) 4.77%; (10000 nM) 24.4% (active).

With `CCn1cc(-c2ccnc3[nH]c(-c4cccc(CN(C)C)c4)cc23)c(-c2ccc(NC(=O)N(C)C)cc2)n1`, the “inhibition” value was 0.02% (1 nM); -2.56% (8.33 nM); -1.67% (100 nM); -3.22% (833.33 nM); 1.16% (10000 nM).

As for `c1cc2c(cc1C1CCCCC1)c1c3n2CCNC3CCC1` (stereo not given) [tetrindole], the “inhibition” value runs as follows: (1 nM) 1.68%; (8.33 nM) 1.55%; (100 nM) -2.86%; (833.33 nM) -1.8%; (10000 nM) 20.8% (active).

Consider `C[C@@H]1CCN(C(=O)CC#N)C[C@@H]1N(C)c1ncnc2[nH]ccc12`, for which the “inhibition” value is, setting by setting: (1 nM) -0.74%; (8.33 nM) 0.22%; (100 nM) -0.47%; (833.33 nM) -2.11%; (10000 nM) -0.5%.

Turning to `CC(=O)O[C@]1(C(C)=O)CC[C@H]2[C@@H]3CCC4=CC(=O)CC[C@]4(C)[C@H]3CC[C@@]21C` [hydroxyprogesterone-acetate], the “inhibition” value was -3.23% (1 nM); 0.18% (8.33 nM); -2.75% (100 nM); 0.45% (833.33 nM); 10.9% (10000 nM).

As for `CC(C)(C)n1nc(-c2cccc3ccccc23)c2c(N)ncnc21` [1-naphthyl-PP1], the “inhibition” value by setting is: (1 nM) 0.05%; (8.33 nM) 1.77%; (100 nM) 1.73%; (833.33 nM) 1.24%; (10000 nM) -4.31%.

As to `CC(=O)Nc1ccccc1` [acetanilide], the “inhibition” value reads like this: (1 nM) -1.3%; (8.33 nM) 2.8%; (100 nM) 1.67%; (833.33 nM) 1.23%; (10000 nM) 0.69%.

In the case of `O=c1c(-c2ccc(O)cc2)coc2c([C@@H]3O[C@H](CO)[C@@H](O)[C@H](O)[C@H]3O)c(O)ccc12` [kakonein], the “inhibition” value was -2.72% (1 nM); -3.42% (8.33 nM); -3.81% (100 nM); -5.79% (833.33 nM); -6.74% (10000 nM).

On to `CCN(CC)CCNC(=O)c1c(C)[nH]c(/C=C2\C(=O)Nc3ccc(F)cc32)c1C` [sunitinib], for which the “inhibition” value was 0.55% (1 nM); -1.31% (8.33 nM); 2.08% (100 nM); -2.15% (833.33 nM); 30.3% (active) (10000 nM).

`O=C(O)C[C@H]1CC[C@H](c2ccc(-c3ccc(Nc4ccc(C(F)(F)F)nc4)cn3)cc2)CC1`: the “inhibition” value runs as follows: (1 nM) -1.27%; (8.33 nM) 0.84%; (100 nM) -0.93%; (833.33 nM) -2.65%; (10000 nM) 1.98%.

As to `COc1ccc2c(c1)c(CC(=O)N1CCOCC1)c(C)n2C(=O)c1ccc(Cl)cc1`, the “inhibition” value reads like this: (1 nM) 0.39%; (8.33 nM) -0.48%; (100 nM) 1.8%; (833.33 nM) -0.58%; (10000 nM) -0.85%.

As for `CCN(CC)CCCCN1c2ccccc2Oc2ccc(Cl)cc21`, the “inhibition” value (1 nM) was 0.59%; the “inhibition” value (8.33 nM) is -2.15%; the “inhibition” value (100 nM) was -2.29%; the “inhibition” value (833.33 nM) was -3.45%; the “inhibition” value (10000 nM) is 40.9% (active).

With `CO[C@H]1C[C@H](O[C@H]2[C@H](C)O[C@@H](O[C@@H]3/C(C)=C/C[C@@H]4C[C@@H](C[C@]5(C=C[C@H](C)[C@@H](C6CCCCC6)O5)O4)OC(=O)[C@@H]4C=C(C)[C@@H](O)[C@H]5OC/C(=C\C=C\[C@@H]3C)[C@]54O)C[C@@H]2OC)O[C@@H](C)[C@@H]1O` [doramectin], the “inhibition” value reads like this: (1 nM) 0.81%; (8.33 nM) 1.22%; (100 nM) 1.24%; (833.33 nM) 0.55%; (10000 nM) 2.69%.
